Source: PubChem BioAssay
In the library only some 10% were active in any assay of this set; here they are far more common.
FLuc inh – inhibitors of firefly (Photinus pyralis) luciferase; Potency, µM (top dose mostly 115 µM), most hits filed as inhibitors; purified P. pyralis luciferase, luminescence, biochemical; 76,000 compounds, 2.5% hits; P08659; further: nearly all actives have a fitted effect of over 65% in size
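FLuc 10nM, D-luciferin 10uM, ATP 10uM, Mg acetate 10mM, Tris acetate pH 7.5, Tween/BSA; cpd qHTS; enzyme added last; CCD luminescence.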
NPR1 antag – antagonists of human natriuretic peptide receptor Npr1. P16066. HEK293 hNpr1 GloSensor cGMP, ANP-stimulated luminescence. Potency, µM (top dose mostly 46.3 µM), for the others: at the top dose activity change, negative = inhibition, most hits filed as inhibitors. 76,000 compounds, 1.6% hits; calls by dose curve; further: nearly all actives have a fitted effect of over 60% in size
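HEK293 cells stably expressing human Npr1 and cGMP GloSensor pGS-40F, loaded 2 h with 2% GloSensor reagent, given compound 30 min at room temperature. Luminescence read before and 20 min after 0.1 nM hNppA.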
3T3 cytotox – cytotoxic compounds in NIH 3T3 cells | NIH 3T3 viability, CellTiter-Glo ATP luminescence, 48-72 h | Potency, µM (doses to about 96.7 µM), without a hit: at the highest dose activity change, negative = cytotoxicity, hits mostly inhibitors | 94,000 compounds, 4.3% hits | AID 1345082; further: nearly all actives have a fitted effect of over 55% in size
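Cells were seeded at 400 per well, treated with pin-transferred compound, and kept 48 or 72 hr at 37 °C before CellTiter-Glo addition and luminescence imaging of cellular ATP.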
HEK293 tox – kills HEK 293 cells; HEK 293 viability, ATP luminescence (CellTiter-Glo), 48-72 h; Potency, µM (highest dose often 115 µM), inactives show at the highest dose activity change, negative = cytotoxicity, usual class: inhibitors; 94,000 compounds, 6.6% hits; AID 1345083; further: nearly all actives have a fitted effect of over 60% in size
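Pintool-delivered compounds were incubated with HEK 293 cells (250 cells/well) at 37 degree Celsius for 48 or 72 hr. ATP-dependent luminescence (CellTiter-Glo) then reported remaining viable cells.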
GPT2 inhibitor – GPT2 alanine aminotransferase inhibition; Recombinant GPT2, coupled pyruvate oxidase/HRP Amplex Red fluorescence; 100,000 compounds, 0.25% hits; Potency, µM (series often up to 57.7 µM), for inactives: at the top dose activity change, negative = inhibition, hits mostly inhibitors; Q8TD30; AID 1671188; further: nearly all actives have a fitted effect of over 60% in size
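Fluorescence of coupled pyruvate oxidase/HRP/Amplex Red system (50uM Amplex, 30 min, dark) reports pyruvate formed by GPT2. Enzyme reaction: 10ng/uL GPT2, 2mM L-alanine, 250uM a-KG, 30 min room temperature, pH 7.5; 50uM AOA control.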
Starred values were filed as active, the others as inactive; i = inactive; ? = inconclusive; nt = no result shown; [ ] = another dose, or the depositor's remark. Unless noted, the call rests on the fitted dose curve; in most records, active means well fitted curve in the direction sought with a large enough effect; inconclusive means small, poorly fitted or top-dose-only effect, or another doubt; inactive means no such curve, though single readings can be large; an effect the other way counts as inactive or inconclusive. On the % scale 0 is the no-effect control and ±100 the full control effect; potency means the concentration at half of the fitted maximal effect.

SMILES	FLuc inh	NPR1 antag	3T3 cytotox	HEK293 tox	GPT2 inhibitor
O=C1[C@H]2CN(Cc3cc(Cl)ccc3F)C[C@H]2C(=O)N1CCc1ccccc1	i	-1.9%	-21.5%	?	0.9%
CCOc1ccccc1NC(=O)Cn1c(N(C)Cc2ccccc2)nc(C)cc1=O	i	-13.0%	?	35.5µM*	-1.6%
Cc1cccc(C)c1Oc1ncccc1CNC1CCN(C(C)C)CC1	i	-6.3%	-3.2%	-0.4%	i
CC(=O)N1CCC(Cc2ccc(C(=O)Nc3ccc(C)cc3)cc2)CC1	?	10µM*	?	?	i
O=C(NCCc1ccc(Cl)cc1)C1CCCN1C(=O)c1cccc(-c2ccccn2)c1 (stereo not given)	nt	nt	?	?	-17.4%
O=C(C[C@@H]1CCNC[C@@H]1Cc1cc(-c2ccccc2)on1)NC1CCCCC1	i	-9.8%[70.6 µM]	?	100µM*	i
O=C(c1ccc(F)cc1)N1CCC[C@H](c2nc(-c3ccc(F)cc3)no2)C1	nt	nt	nt	nt	-15.3%
O=C(NC[C@H]1OC[C@@H](N(Cc2ccccc2)Cc2ccccc2)[C@@H]1O)Nc1ccccc1	i	-13.1%[70.6 µM]	?	79.4µM*	-8.4%[88.5 µM]
COCCNC(=O)c1ccc2c(c1)C1(CCN(C)C1)CN2Cc1csc(C)n1 (stereo not given)	i	2.4%[70.6 µM]	?	-12.9%[172 µM]	-28.8%[88.5 µM]
Cc1nn(-c2ccccc2)c2c1C(C(C)C)N(C1CCN(C(=O)c3ccc(C(F)(F)F)cc3)C1)C2=O (stereo not given)	nt	nt	15.8µM*	?	nt
CCc1ccc(C(=O)Nc2ccc(-c3nnc4n3CCCC4)cc2)cc1	?	-2.4%	-3.6%	3.2%	-11.6%
COc1ccc(-c2nc(CC3CCN(C(=O)c4ccnn4C)C3)no2)cc1 (stereo not given)	i	?	?	?	-6.9%
O=C(NCc1cccs1)c1nc2sccn2c1-c1ccncc1	nt	nt	?	89.1µM*	i
COC(=O)c1ccc2nc(C[C@@H]3C[C@@H](C(C)C)[C@H](CNCc4ccccc4O)C=C3C)[nH]c2c1	i	?	20µM*	22.4µM*	i
O=c1c2nc(Nc3cccc(F)c3)ccc2ncn1-c1ccccc1	nt	nt	nt	nt	0.5%[88.5 µM]
Cc1cn2nc(C(=O)NCc3ccccn3)cc2c(=O)[nH]1	i	18.1%	-16.2%	-6.0%	i
CN1CCN(C(=O)C2CCCN(c3nc4ncccc4o3)C2)CC1 (stereo not given)	i	-2.0%[70.6 µM]	-6.2%[138 µM]	0.9%[172 µM]	i
COc1ccc(-n2c(=O)c(C(=O)N3CCN(Cc4ccccc4)CC3)nc3cccnc32)cc1	nt	nt	-12.4%	-0.2%	i
COC(=O)c1ccc2nc(CO[C@H]3CN(Cc4ccc5ccccc5n4)C[C@H]3F)[nH]c2c1	?	1.4%[70.6 µM]	?	100µM*	-10.6%[88.5 µM]
COC(=O)c1ccc2nc(C[C@@H]3C[C@@H](C(C)C)[C@H](CNC4CCCCC4)C=C3C)[nH]c2c1	i	-9.2%	17.8µM*	?	-4.7%
CC(C)NC(=O)c1nc(-c2ccc(F)cc2)c2ccccn12	i	4.2%[70.6 µM]	?	?	i
Fc1ccc2c(c1)nc1n2[C@@H](CNCc2ccccc2)COC1	i	?	?	?	4.9%[88.5 µM]
COc1cccc(C(=O)N2CCCC2C(=O)N2CCC(N3Cc4ccccc4C3=O)CC2)c1 (stereo not given)	nt	nt	i	2.6%	i
CN1CCCN(S(=O)(=O)c2ccc3c(c2)OCCO3)c2ccccc21	i	-12.5%	?	31.6µM*	-0.3%
COCCNC(=O)CCCN1C(=O)COc2ccc(C(=O)COc3ccc(C)cc3OC)cc21	i	-8.0%	-29.8%	-21.6%	i
O=C(NCc1cc(F)ccc1F)C1CCN(C(=O)c2ncn3c2COC(c2ccc(F)cc2)C3)CC1 (stereo not given)	44.7µM*	-0.3%	-0.5%	-0.2%	-4.7%
COc1cccc(CNC(=O)c2ccc3nnc(CC4CC4)n3c2)c1	nt	nt	?	-12.9%	i
COc1ccccc1-c1cc(C(=O)NCCc2ccc(F)cc2)nn2cccc12	nt	nt	?	35.5µM*	i
